Results reported in PubChem BioAssay (NCATS).
Records with an inconclusive call do not appear. Unmarked numbers belong to inactive results. The source made the active and inactive calls. Calls come from the whole dose curve; as a rule, active = well fitted inhibition curve with a large enough effect; inconclusive = small, poorly fitted or top-dose-only effect; inactive = flat fitted curve, though single readings scatter.

target: Calcium and integrin-binding protein 1 (Homo sapiens) (UniProt Q99828); test: Primary qHTS for Identification of Calcium Integrin Binding Protein 1 (CIB1) Competitor (AID 1508620); conditions: CIB1-GST / FITC-alphaIIb peptide fluorescence polarization; series mostly up to 114 µM; activity change, negative = inhibition: at the top concentration;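 note: GST tagged CIB1 binding a fluorescein labelled alphaIIb integrin peptide tracer; top concentration of the series differs between compounds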
Sequence (Q99828 whole entry, looked up): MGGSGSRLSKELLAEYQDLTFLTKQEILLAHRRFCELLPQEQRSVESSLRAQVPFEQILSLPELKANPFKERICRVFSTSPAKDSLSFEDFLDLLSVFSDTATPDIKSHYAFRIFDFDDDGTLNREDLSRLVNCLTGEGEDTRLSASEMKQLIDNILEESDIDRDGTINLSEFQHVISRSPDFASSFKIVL
Method in brief: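 Fluorescence polarization competition: CIB1-GST (1 uM final) preincubated with compound 15 min at room temperature, then FITC-labeled alphaIIb peptide (100 nM final) added for another 15 min. Polarization read at Ex 480/Em 540.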
% is set by controls: 0 for no effect and ±100 for the full control effect.

| SMILES | activity change, negative = inhibition | Potency |
| --- | --- | --- |
| O=C1CCc2cc(S(=O)(=O)Nc3ccccc3Cl)ccc2N1 | -6.14% | – |
| COc1ccc(C2=Nn3c(nnc3-c3ccc(OC)c(OC)c3)SC2)cc1OC | 1.49% | – |
| CC(=O)c1cc2c(s1)c1cnn(Cc3ccccc3F)c(=O)c1n2C | 2.22% | – |
| Cc1ccc(NS(=O)(=O)c2ccc(Cl)cc2)cc1C | 2.26% | – |
| O=C(Nc1cc(C(F)(F)F)cc(C(F)(F)F)c1)Nc1nnc(-c2ccncc2)s1 | -16.4% | – |
| COc1ccc(-c2nnc3n2N=C(c2cc(OC)ccc2OC)CS3)cc1 | 2.13% | – |
| O=C(O)c1ccc2c(c1)C(=O)N([C@H](Cc1ccc(O)c(O)c1)C(=O)O)C2=O | -3.04% | – |
| S=C(NCCCc1cnc[nH]1)NCCCN(Cc1ccc(Cl)cc1)c1ccc(Br)cn1 | -8.46% | – |
| Cc1cc(-c2ccccc2)nc2c(C(=O)Nc3ccc4c(c3)CCC4)cnn12 | 1.99% | – |
| FC(F)(F)c1ccc(-c2nc(-c3nnc4n3CCCCC4)c(C(F)(F)F)o2)cc1 | 2.16% | – |
| O=C(Nc1ccc(Cl)c(Cl)c1)N1CCN(c2ccncc2)CC1 | 0.613% | – |
| CCC(=O)NC(c1cc(Cl)c2cccnc2c1O)C(C)C (stereo not given) | -8.8% | – |
| CC(=O)Nc1sc2c(c1-c1cccc3ccccc13)CCNC2 | 0.479% | – |
| COc1cccc(Cn2ncc3c4sc(Br)cc4n(C)c3c2=O)c1 | 0.546% | – |
| CC(C)(C)c1ccccc1Nc1nc(C#N)nc(NC2CCCC2)n1 | 8.08% | – |
| COc1cccc(NC(=S)N2CCN(c3cc(C(F)(F)F)cc(C(F)(F)F)c3)CC2)n1 | 3.43% | – |
| Cc1cc(C)n2ncc(C(=O)Nc3cccc(C#N)c3)c2n1 | -2.37% [at 30.2 µM] | – |
| O=C(O)c1ccc2c(c1)C(=O)N(CCc1ccc(O)cc1)C2=O | -14% | – |
| O=C1CCCC2=C1C(c1ccccc1C(F)(F)F)N=C(Nc1nc3ccccc3o1)N2 (stereo not given) | 0.358% | – |
| Cc1cnc(N2CCC(C(N)=O)CC2)nc1-c1cccc(N(C)C)c1 | -1.73% | – |

| SMILES | activity change, negative = inhibition | Potency |
| --- | --- | --- |
| CC(C)c1ccccc1-c1nc(NCc2ccc(-c3cccnc3)cc2)c2ccccc2n1 | 6.26% | – |
| CC(=O)Nc1sc2c(c1C(=O)O)CCNC2 | 1.07% | – |
| O=C1Cc2cc(S(=O)(=O)N3CCN(c4ccc(C(F)(F)F)cc4)CC3)ccc2N1 | 8.27% [at 228 µM] | – |
| O=C(/C=C/c1ccc(Cl)cc1)Nc1cccc([S+](=O)([O-])Nc2ccccc2F)c1 | – | inactive |
| NC(=O)C1CCN(c2nccc(-c3ccc(Br)cc3)n2)CC1 | 5% | – |
| O=C(OCC#CCSc1nnc(-c2cccc3ccccc23)o1)C1CCCC1 | -0.608% | – |
| CC(=O)c1cccc(NC(=O)c2cnn3c(C)cc(C)nc23)c1 | 3.09% | – |
| O=C(N1Cc2ccc(Nc3nn4c(=O)c5ccccc5nc4s3)cc2C1)C(F)(F)F | 8.54% | – |
| COc1ccc(C2Nc3ccccc3C(=O)N2Cc2cccs2)cc1COc1c(C)cc(NC(C)=O)cc1C (stereo not given) | 5.9% | – |
| O=C(Cn1nc(-c2ccc(OC(F)(F)F)cc2)ccc1=O)NCCc1ccccc1 | 4.09% | – |
| Cn1nnnc1Sc1ncnc2scc(-c3cccc([N+](=O)[O-])c3)c12 | -17.8% | – |
| O=C1CCc2cc(S(=O)(=O)Nc3ccc(Cl)c(Cl)c3)ccc2N1 | -11.3% | – |
| CCOC(=O)C1CCN(c2nc(-c3ccc(Br)cc3)cs2)CC1 | -0.614% | – |
| Cc1cc2c(s1)c1cnn(Cc3c(F)ccc(F)c3Cl)c(=O)c1n2C | 11.9% | – |
| Nc1ccc(S(=O)(=O)N2CCCN(S(=O)(=O)c3ccc4c(c3)OCCO4)CC2)cc1 | 3.56% | – |
| CCOc1ccc(CCNC(=O)c2cc3sccc3n2Cc2ccncc2)cc1OCC | -1.57% | – |
| Oc1cc(Nc2cccnc2)cc2cccnc12 | -5.63% | – |
| N#Cc1ccc(-c2ccc(CNc3ccc(N4CCC(C(F)(F)F)CC4)cc3)o2)cc1 | -4.07% | – |
| Cc1cc(NC(=O)Nc2nnc(-c3ccncc3)s2)ccc1Br | -1.1% | – |
| Cc1ccc(OCCn2c(CCNC(=O)c3ccc[nH]3)nc3ccccc32)cc1 | 8.36% | – |
